D1 antag: blocks dopamine activation of the human D1 receptor; P21728; HEK293 TREx D1 cells, calcium flux, dopamine EC80; hits give low values; activity change, negative = inhibition, % at 10 µM; actives 3.2% (n = 360,000); AID 504652; in the data active = activity change below about -30%; note: % is set by controls: 0 for no effect and ±100 for the full control effect
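Allosteric or orthosteric antagonism assessed as attenuation of the calcium response to EC80 dopamine, added 180 s after compound, in induced HEK293 Trex D1 cells loaded with no-wash calcium dye.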
D1 ag: activates the human D1 dopamine receptor; P21728; HEK293 T-REx D1 cells, calcium flux, agonist mode; activation, % at 2 µM; actives 1% (n = 360,000); AID 504660; in the data active = activation above about 30%; note: 0% is about no effect
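Tetracycline-induced HEK293 TREx D1 cells, force-coupled to calcium signalling, were dye-loaded with a no-wash calcium kit. Compound was pin-added after a 10 s baseline. Fluorescence was read kinetically at 1 cycle/s for 180 s, with calcium rises flagged as agonism.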
D3 ag: activates the human D3 dopamine receptor; P35462; D3R DiscoveRx beta-arrestin cells, luminescence, 90 min; max activation, %; actives 0.58% (n = 410,000); AID 652048; in the data active = max activation above about 30%; note: 0% is about no effect
Target sequence (P35462 whole entry, looked up): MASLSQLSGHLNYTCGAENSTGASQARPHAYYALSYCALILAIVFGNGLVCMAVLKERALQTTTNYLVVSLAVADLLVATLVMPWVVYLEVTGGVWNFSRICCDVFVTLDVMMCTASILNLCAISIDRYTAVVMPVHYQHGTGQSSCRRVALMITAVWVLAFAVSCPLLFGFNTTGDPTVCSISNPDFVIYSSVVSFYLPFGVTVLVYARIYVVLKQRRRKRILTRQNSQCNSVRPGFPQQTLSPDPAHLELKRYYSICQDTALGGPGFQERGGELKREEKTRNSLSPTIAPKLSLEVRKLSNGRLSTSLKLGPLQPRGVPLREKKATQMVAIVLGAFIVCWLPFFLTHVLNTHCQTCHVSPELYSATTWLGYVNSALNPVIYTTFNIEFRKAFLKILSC
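Agonist-mode cell screen: cells plated at 1500/well and incubated overnight at 37 °C, then exposed to library compounds for 90 min at 37 °C. Detection reagent was added for 30–60 min at room temperature, and luminescence was read.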
D1 PAM: potentiators of human D1 dopamine receptor. HEK293 TREx D1 cells, calcium flux, dopamine EC20 potentiation. potentiation, % at 10 µM. P21728. AID 504651. actives 0.036% (n = 360,000); in the data active = potentiation above about 30%; note: 0% is about no effect
DRD3 antagonist: D3 dopamine receptor (human) antagonism | P35462 | D3R cells, DiscoveRx beta-arrestin luminescence, antagonist mode; hits give low values | max response, negative = inhibition, % | actives 2.5% (n = 360,000); in the data active = max response below about -50%; inconclusive = no clear call, values can overlap the other calls; note: % is set by controls: 0 for no effect and ±100 for the full control effect
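Cells expressing the human receptor were seeded at 1500 cells/well, incubated overnight at 37 degrees C in 5% CO2, then exposed to library compounds with dopamine controls for 90 minutes at 37 degrees C before luminescent detection.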
An asterisk follows results filed as active; ? = inconclusive; . = not tested or not shown; ! = a repeat was not active. The list is not random: actives were taken first. Their share in the collection is about 6.1%.

SMILES | D1 antag | D1 ag | D3 ag | D1 PAM | DRD3 antagonist
Cc1noc(C)c1CSCC(=O)N1CCN(c2ccc(F)cc2)CC1 | -32* | 13 | -7 | -3 | 4
CC1=C(C(=O)Nc2ccccc2)C(c2cccnc2)n2nc(SCc3ccccc3F)nc2N1 (stereo unspecified) | -3 | 11 | -7 | 1 | .
CC1CCN(S(=O)(=O)c2ccc3c(c2)N(CC(=O)NCc2ccccc2)C(=O)CO3)CC1 | -11 | 0 | -8 | 0 | .
CC(=O)/C(N=Nc1c(C)n(C)n(-c2ccccc2)c1=O)=C(\C)O | -1 | 1 | 3 | -5 | 2
O=C(Nc1ccc(F)cc1)C1CCN(S(=O)(=O)c2cccs2)CC1 | -40* | 13 | 1 | -1 | -5
CCC(=O)c1ccc(N2CCN(C(=O)c3ccccc3F)CC2)c(F)c1 | 10 | 38* | 9 | -7 | 5
CCOc1ccc(C(=O)Nc2cc(-c3ccccc3)no2)cc1 | -7 | 6 | 1 | 0 | .
COc1ccc(-c2csc(NC(=O)C3CCCCN3S(=O)(=O)c3ccccc3)n2)cc1 (stereo unspecified) | -37* | 2 | -3 | -4 | -18
NC(=O)c1ccc[n+]([C@@H]2O[C@H](COP(=O)([O-])OP(=O)(O)OC[C@H]3O[C@@H](n4cnc5c(N)ncnc54)[C@H](O)[C@@H]3O)[C@@H](O)[C@H]2O)c1 | . | . | 8 | . | .
COc1ccc(-c2cn3c(n2)sc2cc(C(=O)NC(C)C45CC6CC(CC(C6)C4)C5)ccc23)cc1 (stereo unspecified) | -11 | 0 | 1 | -4 | .
CC(C)C(C(=O)OCC(=O)c1cccc([N+](=O)[O-])c1)N1C(=O)[C@@H]2[C@H]3CC[C@H](C3)[C@@H]2C1=O (stereo partly specified) | -33* | 2 | -7 | 2 | -5
COc1ccc(Nc2c3ccccc3nc3ccccc23)cc1 | -95* | 19 | -8 | -8 | -26
Cc1cc(C)cc(NC(=O)C2CCN(S(=O)(=O)c3c(C)n[nH]c3C)CC2)c1 | -77* | 0 | 10 | -18 | 20
CCc1nnc(SCC(=O)N(C)c2ccccc2)c2cc3sccc3n12 | 0 | 1 | -20 | -4 | .
CCOC(=O)c1[nH]c(C)c(/C=N/O)c1C | -56* | 1 | 0 | -12 | 43
COc1ccc(N2CCN(C(=O)c3c(Cl)cnn3C)CC2)cc1 | -58* | 6 | 2 | -5 | 16
CCCCn1cc(S(=O)(=O)c2ccccc2)c(=O)c2cc(F)c(N3CCN(CCC)CC3)cc21 | 15 | -1 | -17 | 2 | .
CC(=O)Nc1ccc(C(=O)Nc2nc(-c3ccccn3)cs2)cc1 | -13 | 2 | -2 | 5 | -56*
Cc1ccnc(NC(c2cc(C)ccc2O)c2ccc3cccnc3c2O)c1 (stereo unspecified) | -50* | 0 | 3 | -2 | .
COc1ccc(NC(=O)c2cccc3c(=O)c4c([nH]c23)CCCC4)cc1 | -33* | 7 | 2 | -4 | .
Cc1ccc(OCc2nc(-c3cccnc3)no2)cc1C | -18 | 1 | 4 | 2 | 13
O=S(=O)(Nc1cccc(S(=O)(=O)N2CCOCC2)c1)c1ccc(Cl)s1 | 3 | 2 | 3 | -5 | 14
O=S(=O)(Nc1ccc(-c2ccc(N3CCCCC3)nn2)cc1)c1ccc(OC(F)(F)F)cc1 | -17 | 5 | 4 | 1 | .
CCC(=O)N1c2ccc(S(=O)(=O)NCc3cccc(OC)c3)cc2CC1C (stereo unspecified) | -76* | 18 | 6 | 2 | .
CCS(=O)(=O)N1CCN(c2ccccc2F)CC1 | 6 | 1 | 0 | -10 | 9
SMILES | D1 antag | D1 ag | D3 ag | D1 PAM | DRD3 antagonist
COc1ccc(N(C(=O)c2ccc(C(C)(C)C)cc2)S(=O)(=O)c2ccc(Cl)cc2)cc1 | 2 | 3 | -2 | 0 | .
O=C(O)CCS(=O)(=O)c1nc(-c2cccs2)cc(C(F)(F)F)n1 | 1 | 2 | -13 | -3 | 1
CCCC(C(=O)NCc1cccc(Cl)c1)N1Cc2ccccc2C1=O (stereo unspecified) | 7 | -1 | 1 | 3 | .
CC(=O)N1CCCc2cc(S(=O)(=O)N3CCC(C(=O)NCc4ccccc4Cl)CC3)ccc21 | 11 | 3 | 5 | -7 | .
O=C(CSc1ccccc1C(=O)N1CCN(c2ccc([N+](=O)[O-])cc2)CC1)N1CCCC1 | . | . | -3 | . | 22
COc1ccc(-c2[nH]c(-c3ccc(C)cc3)nc2SCC(=O)NCC2CCCO2)cc1 (stereo unspecified) | -3 | 2 | -14 | 2 | .
Cc1ccc(S(=O)(=O)N2C(=O)CCC2C(=O)Nc2ccc3c(c2)OCCO3)cc1 (stereo unspecified) | -2 | 0 | -6 | -8 | -65*
Cc1ccc(OCCn2c(C)nc3ccccc32)cc1 | -45* | 14 | 3 | -12 | 37
CCOc1ccc(CCNC(=O)CCn2c(=O)c3cccn3c3ccc(F)cc32)cc1OCC | 2 | 0 | 7 | 2 | .
O=C(COc1ccccc1F)Nc1ccc2nc(SCC(=O)N3CCOCC3)sc2c1 | -13 | 16 | 5 | -1 | .
Cc1ccc(NC(=O)CCCc2nnc3n(C)c(=O)c4sccc4n23)cc1F | -3 | 3 | 10 | 0 | .
CCCN1CCc2c(sc(NC(=O)c3ccc(S(=O)(=O)N(C)c4ccccc4)cc3)c2C(=O)NC)C1 | 0 | 63* | -13 | 2 | 0
Cc1cc(=O)oc2cc(NS(=O)(=O)c3ccccc3)ccc12 | -95* | 1 | 10 | 2 | 12
COc1ccc(C)cc1NC(=O)Cn1c(=O)cc(C)c2c(C)nn(C)c21 | -31* | 17 | 4 | 0 | .
Cc1ccc(OCC(=O)NNC(=S)NC(=O)C2CCCCC2)c(C)c1 | -7 | 47* | -3 | -2 | -12
COc1cc(NC(=O)c2cc3ccccc3cc2O)c(OC)cc1Cl | -58* | 17 | 19 | -10 | 58
CC(C)(C)CC(C)(C)c1ccc(O)c(CN2CCN(CCC#N)CC2)c1 | 46 | 0 | 1 | -2 | -21
Nc1nc(NCc2ccccc2)nc(NCc2ccccc2)c1[N+](=O)[O-] | 33 | 2 | 32* | 4 | 7
COC(=O)CCc1nc2c(C#N)c(-c3ccc(Cl)cc3)ccn2n1 | -5 | 0 | 5 | -2 | 6
Cc1ccc(Cn2nnc(C(=O)Nc3cc(C)ccc3C)c2N)cc1 | 4 | 40* | -1 | 5 | -8
CCCCCn1c(=S)[nH]c2cc(C(=O)N3CCN(C(=O)OCC)CC3)ccc2c1=O | -4 | 1 | 3 | . | -90*
Cc1cc(S(=O)(=O)c2ccc(Cl)cc2)nc(S(=O)(=O)c2ccc(Cl)cc2)c1C#N | . | . | -17 | . | -77*
O=C(C1CC2CCC1C2)N1CCN(Cc2ccc3c(c2)OCO3)CC1 (stereo unspecified) | -3 | -3 | -5 | -3 | -56*

Assay outcomes (PubChem)
